An excerpt weighted towards active compounds, which were near 17% of everything screened.
TDP1 inh: TDP1 (human) enzyme inhibition; 350,000 compounds, 0.28% hits; Q9NUW8; AID 485290; Potency, µM (highest dose often 130 µM), for inactives: top-dose activity change, negative = inhibition, actives largely listed as inhibitors; recombinant TDP1, AlphaScreen DNA substrate cleavage; note: % is set by controls: 0 for no effect and ±100 for the full control effect; nearly all actives have a fitted effect of over 40% in size
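Tdp1 1 nM final; 15 min RT w/ cpd; substrate 15 nM, 5 min; beads 10 ug/ml, 10 min; AlphaScreen read. Neg ctrl: no enzyme.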
TDP1 cell CPT: growth inhibition of DT40 Tdp1-/-;hTDP1 cells with camptothecin (screen for TDP1 inhibitors); Potency, µM (highest dose often 46.2 µM), without a hit: top-dose activity change, negative = growth inhibition, hits mostly inhibitors; chicken DT40 Tdp1-/-;hTDP1 cells + 20 nM CPT, ATP luminescence, 48 h; 420,000 compounds, 12% hits; note: % is set by controls: 0 for no effect and ±100 for the full control effect; nearly all actives have a fitted effect of over 55% in size
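Cell growth measured by CellTiter-Glo luminescence after a minimum 48 h, 37 C compound exposure with 20 nM CPT in Tdp1-knockout DT40 cells stably expressing hTDP1, seeded 400/well; qHTS titration format.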
TDP1 cell noCPT: qHTS for Inhibitors of human tyrosyl-DNA phosphodiesterase 1 (TDP1): qHTS in cells in absence of CPT. AID 686978, 2013. 420,000 compounds, 15% hits. Potency, µM (titrated, usually from 46.2 µM), inactives show at the highest dose activity change, negative = growth inhibition, usual class: inhibitors. DT40 Tdp1-/- hTDP1 cells, no CPT, ATP luminescence, 48 h; note: % is set by controls: 0 for no effect and ±100 for the full control effect; nearly all actives have a fitted effect of over 55% in size
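Stably hTDP1-transfected Tdp1-null chicken DT40 cells were treated with library compounds minus camptothecin and grown for at least 48 hr at 37 °C, after which cellular ATP was quantified by luminescence.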
ClpP mod: qHTS Assay for Activators of ClpP; purified B. subtilis ClpP, FRET peptide cleavage, 20 min; Potency, µM (top dose mostly 57.5 µM), without a hit: top-dose activity change, negative = active; 340,000 compounds, 1.9% hits; active = well fitted falling curve with a large enough effect; inconclusive = small, poorly fitted or top-dose-only effect; inactive = no such curve, though single readings can be large or run the other way; note: the source files actives as falling curves though it sought activators and does not explain the sign; nearly all actives have a fitted effect of over 65% in size
Target sequence (P80244 whole entry, looked up): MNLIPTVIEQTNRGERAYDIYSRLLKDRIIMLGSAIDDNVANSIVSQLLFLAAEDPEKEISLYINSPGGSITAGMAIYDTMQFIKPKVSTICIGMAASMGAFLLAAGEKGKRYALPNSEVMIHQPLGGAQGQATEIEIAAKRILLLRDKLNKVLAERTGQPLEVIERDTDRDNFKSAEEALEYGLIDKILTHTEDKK
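Buffer: 100 mM Tris/HCl pH8, 100 mM KCl, 0.05% low protease BSA, 2.5% glycerol, 0.01% Tween-20. ClpP 10 microg/mL final; 20 min RT; delta FRET normalized to ADEP and DMSO controls.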
The depositor's hits bear a star; ? = inconclusive; . = not tested or not shown; [ ] = remark or other dose. Unless noted, calls come from the whole dose curve; as a rule, active = well fitted curve in the direction sought with a large enough effect; inconclusive = small, poorly fitted or top-dose-only effect, or another doubt; inactive = no such curve, though single readings can be large; an effect the other way counts as inactive or inconclusive. Potency is the fitted concentration of half-maximal effect.

SMILES	TDP1 inh	TDP1 cell CPT	TDP1 cell noCPT	ClpP mod
COc1cccc(N2CCN(C(=O)c3ccc(C)c(NC(=O)c4nsc5ccccc45)c3)CC2)c1	8%	?	18µM*	1%
COc1ccc(CCNC(=O)c2cc(-c3ccccc3)c(N3CCOCC3)s2)c(OC)c1OC	9%	8.2µM*	23µM*	-18%
COc1ccc(S(=O)(=O)NC(=O)C2(C)CCN2C(=O)c2cccc(F)c2)cc1 (centres undefined)	.	3%	7%	-2%
COc1ccc(S(=O)(=O)NC2CC(=O)N(c3ccc(C)c(C)c3)C2)cc1 (centres undefined)	.	?	16µM*	.
COc1cc2c3c(c1)C(C)CC(C)(C)N3C(=O)C2=O (centres undefined)	2%	2.6µM*	5.2µM*	.
CCOc1ccc(-c2cc(C(=O)NCc3ccc(OCC)c(OC)c3)[nH]n2)cc1	-6%	0%	-25%	-1%
COc1ccccc1NC(=O)Cn1c(=O)n(Cc2cccs2)c(=O)c2cccnc21	-2%	21µM*	-77%	?
CC(C)c1cc(C(=O)N/N=C/c2c[nH]c3ccccc23)n[nH]1	.	?	?	-4%
Cn1nc(-c2ccccc2)c(-c2nc(-c3cccc(C(F)(F)F)c3)no2)c1Cl	-4%	?	1.6µM*	-1%
COc1cc(N)c2ncsc2c1	.	-19%	-2%	-4%
C=CCC(Nc1ccc(OC)cc1)C(=O)OCC (centres undefined)	6%	.	.	.
CC1=C(C(=O)Nc2ccc(Cl)cc2)C(C(C)C)n2nc(SCc3ccc(Cl)cc3)nc2N1 (centres undefined)	5%	16µM*	23µM*	-5%
Cc1nc(CC(=O)Nc2ccc(C(N)=O)cc2)cs1	-2%	8%	2%	1%
COc1ccccc1C1=NOC(C)(c2nnc(Cc3ccccc3)o2)C1 (centres undefined)	.	-4%	-9%	-7%
Cc1ccccc1CN1CCN(C(=O)CC(C)C)CC1	.	-12%	5%	1%
COc1cccc(CN2CCc3nc(N4CCN(C)CC4)ncc3C2)c1	-1%	?	?	-3%
COc1c(-c2coc3cc4c(cc3c2=O)CC(O)C(C)(C)O4)ccc2c1C=CC(C)(C)O2 (centres undefined)	9%	0.046µM*	0.021µM*	.
CC[C@@H]1CC=C[C@H]2[C@H]1C(=O)N(Cc1ccccc1)[C@H]2c1ccoc1	2%	16µM*	15µM*	-1%
COCCCn1c(SCC(=O)NC(C)C)nnc1-c1ccccc1	.	?	23µM*	-3%
O=C(NCCc1ccccc1)c1cc(Nc2ccccc2)nc2ccccc12	-5%	?	?	?
CCOc1ccc2ccccc2c1/C=N/NC(=O)CNC(=O)Cc1ccccc1	-3%	18µM*	1%	-12%
CCCC(=O)N1CCCC1(C)C(=O)Nc1cccc(OC(C)C)c1 (centres undefined)	.	2%	4%	-1%
COc1cccc(C2C3CN(C)CC=C3C(C#N)=C(N)C2(C#N)C#N)c1OC (centres undefined)	2%	-12%	-16%	?
c1ccc(-n2nnnc2-c2cccc3ccccc23)cc1	.	3.7µM*	4.6µM*	-10%
CCOC(=O)C1CCCN(C(=O)Cn2ncn3c(cc4sc(CC)cc43)c2=O)C1 (centres undefined)	4%	21µM*	?	-2%
SMILES	TDP1 inh	TDP1 cell CPT	TDP1 cell noCPT	ClpP mod
O=C(O)c1ccc(Nc2nc(-c3ccccc3)nc3ccccc23)cc1	.	23µM*	21µM*	-20%
O=C(Nc1cccc2ccccc12)c1ccc([N+](=O)[O-])s1	5%	15µM*	10µM*	1%
O=C1C=C(c2ccc3ccccc3c2)C[C@@H](c2ccc(Cl)cc2)C1	1%	?	?	-3%
COc1ccc(-c2cc(NC=O)c3ncc(-c4cc(OC)c(OC)c(OC)c4)n3c2)cc1	.	0.15µM*	0.21µM*	-27%
COc1nc(-c2ccncc2)nc2ccccc12	5%	-5%	-19%	0%
COc1ccc(-c2cc(C(F)(F)F)nc(SCCC(=O)Nc3ccc(NC(C)=O)cc3)n2)cc1	-3%	.	.	-8%
CCOc1ccc(OCC)c(-c2c(=O)n(OCc3ccccc3C(=O)OC)c3ccccc3[n+]2[O-])c1	3%	13µM*	13µM*	0%
CCOc1ccccc1C(=O)NCC(=O)NNC(=O)c1csc(N2CCOCC2)n1	.	-88%	-65%	-24%
Cc1ccc(Cc2c(C)c(C#N)c3[nH]c4ccccc4n3c2=O)cc1	-1%	?	23µM*	4%
Cc1cccc(N2CCN(C(=O)C3CCN(S(=O)(=O)c4cccs4)CC3)CC2)c1C	2%	21µM*	15µM*	-3%
COc1ccc(-n2c(=O)cnc3cnc(N4CCOCC4)nc32)cc1	.	?	-22%	.
CC1=C(C(=O)N(C(C)C)C(C)C)CC(CC(=O)NC2CCCCC2)C(=O)N1CCCN1CCCC1=O (centres undefined)	.	-4%	-6%	-3%
NC(=O)[C@@H]1CC2(CC(c3cccc(NC(=O)CC(c4ccccc4)c4ccccc4)c3)=NO2)CN1C(=O)COc1ccc(Cl)cc1 (some centres undefined)	-2%	18µM*	?	-12%
Cc1oc2c(CN3CCOCC3)c(O)ccc2c(=O)c1-c1ccc(Br)cc1	6%	-25%	-30%	14µM*
CC(C)(Oc1ccc(C2CCCc3ccccc32)cc1)C(=O)O (centres undefined)	8%	0%	-9%	.
CN(Cc1cccs1)c1nc(-c2cccnc2)nc2ccccc12	5%	23µM*	?	-17%
O=C(COc1nsnc1N1CCOCC1)N/N=C/c1ccccc1O	3%	4.6µM*	2.6µM*	-14%
O=C(Nc1cc(Cl)cc(Cl)c1)c1ccc(Cn2c(=O)[nH]c3ccsc3c2=O)cc1	-9%	?	?	-1%
CN(C)c1ccc(/C=C2\C=Cc3cc(N)ccc32)cc1	.	?	11µM*	-3%
CC1CN(C(=O)CCNS(=O)(=O)c2ccc(Br)cc2)CC(C)O1 (centres undefined)	6%	7%	1%	-10%
COc1ccc(-c2csc3ncnc(N4CCN(S(=O)(=O)c5ccc(C)cc5)CC4)c23)cc1	1%	?	15µM*	.
